According to PubChem BioAssay (NCATS):
Records with an inconclusive call do not appear. Calls of active or inactive are those of the source. Calls come from the whole dose curve; as a rule, active = well fitted cell-killing curve with a large enough effect; inconclusive = small, poorly fitted or top-dose-only effect, or effect the other way; inactive = flat fitted curve, though single readings scatter.

Columns and labels:
Assay in all cases: Primary qHTS to identify gynecologic anti-cancer compounds using libraries of approved drugs and bioactive compounds (AID 1345084); note: nearly all actives have a fitted effect of over 55% in size
[1] = test system: C33A; details: Gynecologic cancer cell panel viability, ATPlite luminescence, 48 h; series mostly up to 57.5 µM
In short: (§1)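 In this quantitative HTS, cell killing is estimated from loss of ATP-dependent luciferase light. Cells see five compound concentrations over a 48 h exposure.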

[2] = test system: CAOV3; details: Gynecologic cancer cell panel viability, ATPlite luminescence, 48 h; series mostly up to 57.5 µM
In short: as §1

[3] = test system: CASKI; details: Gynecologic cancer cell panel viability, ATPlite luminescence, 48 h; series mostly up to 57.5 µM
In short: as §1

[4] = test system: Es-2; details: Gynecologic cancer cell panel viability, ATPlite luminescence, 48 h; series mostly up to 57.5 µM
In short: as §1

[5] = test system: HeLa; details: Gynecologic cancer cell panel viability, ATPlite luminescence, 48 h; series mostly up to 57.5 µM
In short: as §1

[6] = test system: Hek293T; details: Gynecologic cancer cell panel viability, ATPlite luminescence, 48 h, control line for the selectivity index; series mostly up to 57.5 µM
In short: as §1

[7] = test system: JEG-3; details: Gynecologic cancer cell panel viability, ATPlite luminescence, 48 h; series mostly up to 57.5 µM
In short: as §1

[8] = test system: OV90; details: Gynecologic cancer cell panel viability, ATPlite luminescence, 48 h; series mostly up to 57.5 µM
In short: as §1

[9] = test system: PA-1; details: Gynecologic cancer cell panel viability, ATPlite luminescence, 48 h; series mostly up to 57.5 µM
In short: as §1

[10] = test system: SKOV3; details: Gynecologic cancer cell panel viability, ATPlite luminescence, 48 h; series mostly up to 57.5 µM
In short: as §1

[11] = test system: Tov-21-G; details: Gynecologic cancer cell panel viability, ATPlite luminescence, 48 h; series mostly up to 57.5 µM
In short: as §1

[12] = test system: Tov112D; details: Gynecologic cancer cell panel viability, ATPlite luminescence, 48 h; series mostly up to 57.5 µM
In short: as §1
% is set by controls: 0 for no effect and ±100 for the full control effect.

CC1C(OC(=O)c2ccccc2)C(O)C2C(C(=O)O)=COC(OC3OC(CO)C(O)C(O)C3O)C12 (configuration not stated)
inactive: Potency [1] | Potency [2] | Potency [3] | Potency [4] | Potency [5] | Potency [6] | Potency [7] | Potency [8] | Potency [9] | Potency [10] | Potency [11] | Potency [12]

CC1OC(O[C@H]2CC[C@@]3(C)C(CC[C@]4(C)C3CC=C3C5CC(C)(C)CC[C@]5(C(=O)OC5OC(CO)C(OC6OC(COC7OCC(O)C(O)C7O)C(O)C(O)C6O)C(O)C5O)CC[C@]34C)C2(C)C)C(O)C(O)C1OC1OCC(OC2OCC(O)C(O)C2O)C(O)C1O (some centres not stated)
inactive: activity change, negative = cytotoxicity [1] 24.4% [at 6.55 µM] | activity change, negative = cytotoxicity [2] 3.53% [at 6.55 µM] | activity change, negative = cytotoxicity [3] -2% [at 6.55 µM] | activity change, negative = cytotoxicity [4] 0.974% [at 6.55 µM] | activity change, negative = cytotoxicity [5] -5.59% [at 6.55 µM] | activity change, negative = cytotoxicity [6] 2.21% [at 6.55 µM] | activity change, negative = cytotoxicity [7] 7.58% [at 6.55 µM] | activity change, negative = cytotoxicity [8] 5.67% [at 6.55 µM] | activity change, negative = cytotoxicity [9] -4.41% [at 6.55 µM] | activity change, negative = cytotoxicity [10] 5.68% [at 6.55 µM] | activity change, negative = cytotoxicity [11] -0.908% [at 6.55 µM] | activity change, negative = cytotoxicity [12] -13.2% [at 6.55 µM]

Nc1nc(-n2cc(C(=O)O)c(=O)c3cc(F)c(N4CC(O)C4)c(Cl)c32)c(F)cc1F
inactive: Potency [1] | Potency [2] | Potency [3] | Potency [4] | Potency [5] | Potency [6] | Potency [7] | Potency [8] | Potency [9] | Potency [10] | Potency [11] | Potency [12]

OC1CCC(Nc2ncc3nc(Nc4c(F)cc(F)cc4F)n([C@H]4CCOC4)c3n2)CC1 (some centres not stated)
inactive: Potency [1] | Potency [2] | Potency [3] | Potency [4] | Potency [5] | Potency [6] | Potency [7] | Potency [8] | Potency [9] | Potency [10] | Potency [11] | Potency [12]

Fc1ccc2nc(CCC#Cc3ccccn3)cn2c1
inactive: Potency [1] | Potency [2] | Potency [3] | Potency [4] | Potency [5] | Potency [6] | Potency [7] | Potency [8] | Potency [9] | Potency [10] | Potency [11] | Potency [12]

C=C1CCC2C(C(C)(C)O)CCC2(C)CC(O)C(=C)CCC1O (configuration not stated)
inactive: Potency [1] | Potency [2] | Potency [3] | Potency [4] | Potency [5] | Potency [6] | Potency [7] | Potency [8] | Potency [9] | Potency [10] | Potency [11] | Potency [12]

C[C@@H]1CC[C@]2(C(=O)O[C@@H]3O[C@H](CO)[C@@H](O)[C@H](O)[C@H]3O)CC[C@]3(C)C(=CCC4[C@@]5(C)C[C@@H](O)[C@H](O)[C@@](C)(C(=O)O[C@H]6[C@H](O)C[C@@]7(C)C(CC[C@]8(C)C7CC=C7[C@H]9[C@](C(=O)O[C@@H]%10O[C@H](CO)[C@@H](O)[C@H](O)[C@H]%10O)(CC[C@@H](C)[C@@]9(C)O)CC[C@]78C)[C@@]6(CO)C(=O)O)C5CC[C@]43C)[C@@H]2[C@]1(C)O (some centres not stated)
inactive: activity change, negative = cytotoxicity [1] 2.44% [at 6.55 µM] | activity change, negative = cytotoxicity [2] 6.22% [at 6.55 µM] | activity change, negative = cytotoxicity [3] 11.5% [at 6.55 µM] | activity change, negative = cytotoxicity [4] -0.958% [at 6.55 µM] | activity change, negative = cytotoxicity [5] -3.59% [at 6.55 µM] | activity change, negative = cytotoxicity [6] 2.04% [at 6.55 µM] | activity change, negative = cytotoxicity [7] -2.9% [at 6.55 µM] | activity change, negative = cytotoxicity [8] -0.495% [at 6.55 µM] | activity change, negative = cytotoxicity [9] 8.04% [at 6.55 µM] | activity change, negative = cytotoxicity [10] 17.7% [at 6.55 µM] | activity change, negative = cytotoxicity [11] 0.548% [at 6.55 µM] | activity change, negative = cytotoxicity [12] 3.01% [at 6.55 µM]

C[C@@H]1CN(Cc2ccccc2)C[C@H]1c1nc2c(cnn2C2CCOCC2)c(=O)[nH]1
inactive: Potency [1] | Potency [2] | Potency [3] | Potency [4] | Potency [5] | Potency [6] | Potency [7] | Potency [8] | Potency [9] | Potency [10] | Potency [11] | Potency [12]

COC(=O)[C@@]1(c2ccc(C)cc2)C[C@H]1CN1CCC(O)(c2ccccc2)CC1
inactive: Potency [1] | Potency [2] | Potency [3] | Potency [4] | Potency [5] | Potency [6] | Potency [7] | Potency [8] | Potency [9] | Potency [10] | Potency [11] | Potency [12]

CC(=O)O[C@]1(C(C)=O)CC[C@H]2[C@@H]3C[C@H](C)C4=CC(=O)C=C[C@]4(C)[C@@]3(F)[C@@H](O)C[C@@]21C
inactive: Potency [1] | Potency [2] | Potency [3] | Potency [4] | Potency [5] | Potency [6] | Potency [7] | Potency [8] | Potency [9] | Potency [10] | Potency [11] | Potency [12]

C/C=C1\[C@H](O[C@@H]2O[C@H](CO)[C@@H](O)[C@H](O)[C@H]2O)OC=C(C(=O)OC)[C@H]1CC(=O)O
inactive: Potency [1] | Potency [2] | Potency [3] | Potency [4] | Potency [5] | Potency [6] | Potency [7] | Potency [8] | Potency [9] | Potency [10] | Potency [11] | Potency [12]
